Values joined by “and” are separate entries in the source; they are usually repeats but may differ in a detail not shown here. Identical values can stand only once. Records with an inconclusive call do not appear. Some structures have more than one record in an assay (separate samples or runs), and their calls can disagree. Active and inactive are the calls of the source. How the source made its calls: active means hit-call score of the fitted dose curve at least 0.9, where 1 is the maximum; inconclusive means response in the unintended direction; inactive means score below 0.9.
molecular target: Cellular tumor antigen p53 (Homo sapiens) (UniProt P04637); assay: TOX21_p53_BLA_p4_ratio: Tox21 HCT-116 p53 Agonism Beta-lactamase Assay, Ratio, Phase 4 (AID 2283601)
Sequence (P04637 whole entry, looked up, the tested form may be a part): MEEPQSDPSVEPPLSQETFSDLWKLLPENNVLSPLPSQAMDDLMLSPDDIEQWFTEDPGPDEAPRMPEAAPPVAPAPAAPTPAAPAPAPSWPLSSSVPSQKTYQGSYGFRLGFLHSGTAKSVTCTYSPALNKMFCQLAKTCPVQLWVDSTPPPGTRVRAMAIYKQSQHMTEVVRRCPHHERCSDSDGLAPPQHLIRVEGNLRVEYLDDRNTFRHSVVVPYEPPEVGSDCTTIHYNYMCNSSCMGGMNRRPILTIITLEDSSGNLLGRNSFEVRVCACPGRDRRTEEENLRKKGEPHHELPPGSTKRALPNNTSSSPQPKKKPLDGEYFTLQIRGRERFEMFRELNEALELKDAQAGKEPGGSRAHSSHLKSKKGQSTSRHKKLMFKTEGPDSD
Source text: TOX21_p53_BLA_p4 is a cell-based, single-readout assay that uses HCT116, a human intestinal cell line, […] in a 1536-well plate.TOX21_p53_BLA_p4_ratio is an assay readout measuring reporter gene via receptor activity and designed using inducible reporter (beta lactamase induction) detected with GAL4 b-lactamase reporter gene. The signal is derived from the ratio of cleaved (ch2) to uncleaved (ch1)reporter gene substrate used as the measure of target activity.Data from the assay component TOX21_p53_BLA_p4_ratio was analyzed into 1 assay endpoint. This assay endpoint, TOX21_p53_BLA_p4_ratio, was analyzed in the positive analysis fitting direction relative to DMSO as the negative control and baseline of activity. Using a type of inducible reporter, gain-of-signal activity can be used to understand changes in the reporter gene as they relate to the gene TP53. Furthermore, this assay endpoint can be referred to as a primary readout, because this assay has produced multiple assay endpoints where this ratio serves a reporter gene function to understand target activity. To generalize the intended target to other relatable targets, this assay endpoint is annotated to the DNA binding intended target family, where the subfamily is tumor suppressor.
Thawing Method: Place 14 mL of pre-warmed thaw medium into a 15 mL of conical tub. Remove the vial of cells to be thawed from liquid nitrogen and thaw rapidly by placing at 37C in a water bath with gentle agitation for 1-2 minutes. Decontaminate the vial by wiping with 70% ethanol before opening in a biological safety cabinet. Transfer the vial contents drop-wise into 14 mL of thaw medium in a sterile 15-mL conical tub. Centrifuge cells at 900 rpm for 4 minutes and resuspend in thaw medium. Transfer contents to the T75 tissue culture flask containing Thaw Medium and place flask in a humidified 37C/5% CO2 incubator. Switch to growth medium at first passage.Propagation Method: Aspirate medium, rinse once in DPBS, add 0.25% Trypsin/EDTA and swirl to coat the cell evenly. Add an equal volume of Growth Medium to inactivate Trypsin after 2-3 minutes incubation at 37C. Centrifuge cells at 900 rpm for 4 minutes and resuspend in growth medium. Cell should be passage or fed at least twice a week.Assay Protocol: Harvest cells from culture in growth medium and resuspend in assay medium. 2.2 Dispense 4000 cells/5 uL/well into 1536-well black/clear bottom plates using a Multidrop dispenser. After the cells were incubated at 37C for 5 hours, 23 nL of compounds dissolved in DMSO were transferred to the assay plate by a PinTool resulting in a 217-fold dilution. Incubate the plates for 16 hours at 37C, 5% CO2. Add 1 uL of 6X LiveBLAzer FRET B/G (CCF4-AM) Substrate Mixture to each well using a BioRAPTR dispenser and incubate the plates at room temperature for 2 hours. Measure fluorescence intensity at 460 and 530 nm emission and 405 nm excitation by an Envision detector. Data is expressed as the ratio of 460nm/530nm emissions. Add 4 uL of Cell-titer Glo to each well using BioRAPTR and incubate the plates at room temperature for 2 hours. Measure fluorescence intensity by a VewLux plate reader.

Structure (SMILES)	outcome	AC50
CCCCOCCOC(C)=O	inactive	
COc1cc(-c2ccc(N)c(OC)c2)ccc1N	inactive	64 µM (active)
O=C(Cc1ccccc1)c1ccccc1	inactive	
COP(=S)(OC)Oc1ccc(S(=O)(=O)N(C)C)cc1	inactive	
COP(=S)(OC)Oc1cc(Cl)c(Cl)cc1Cl	inactive	
BrCCBr	inactive	
OCC(O)CCl (stereo not given)	inactive	
COc1ccc(C=O)cc1OC	inactive	
COc1cc(OC)nc(NC(=O)NS(=O)(=O)c2ncccc2C(=O)N(C)C)n1	inactive	
CN(C)P(=O)(N(C)C)N(C)C	inactive	
C[C@H]1CCCC(=O)CCC/C=C/c2cc(O)cc(O)c2C(=O)O1		8.07 µM (active) and 12.3 µM (active)
C=CC(=O)OCCCCCC(C)C	inactive	
C(=NC1CCCCC1)=NC1CCCCC1	inactive	
O=C1C(Cl)=C(Cl)C(=O)c2ccccc21	inactive	17.1 µM (active)
Clc1ccc(COC(Cn2ccnc2)c2ccc(Cl)cc2Cl)cc1 (stereo not given)		77.8 µM (active) and 62 µM (active) and 33.9 µM (active)
CCCCCCCCc1ccc(O)cc1	inactive	
CCCCP(CCCC)CCCC	inactive	
Cl/C=C/Cl	inactive	
CCNc1nc(NC(C)(C)C)nc(SC)n1	inactive	

Structure (SMILES)	outcome	AC50
CCOC(=O)/C=C(C)/C=C/C[C@@H](C)CCCC(C)C	inactive	
O=C(O)C(F)(F)C(F)(F)C(F)(F)C(F)(F)C(F)(F)C(F)(F)C(F)(F)C(F)(F)C(F)(F)C(F)(F)F	inactive	
CCOP(=S)(OCC)Oc1nc(Cl)c(Cl)cc1Cl	inactive	
CCN1CCC2(CC1)COc1cc3c(cc12)N(C(=O)c1ccc(-c2ccc(-c4nnc(C)o4)cc2C)cc1)CC3		57.4 µM (active)
CCCCC(CC)CO[N+](=O)[O-] (stereo not given)	inactive	
CC(C)(C)c1cc(O)ccc1O	inactive	
O=P(O)(O)CN(CP(=O)(O)O)CP(=O)(O)O	inactive	
COc1ccc(C(O)(c2cncnc2)C2CC2)cc1 (stereo not given)	inactive	
C=CC#N	inactive	
OCc1ccco1	inactive	
CC(C)(C)CC(C)(C)c1ccc(O)cc1	inactive	79.4 µM (active)
COP(=O)(OC)OC	inactive	
Nc1ncc([N+](=O)[O-])s1	inactive	
O=C/C=C/c1ccccc1	inactive	
Cl/C=C\C[N+]12CN3CN(CN(C3)C1)C2	inactive	
Nc1cccc2ccccc12	inactive	
CCCCCCCCCl	inactive	
O=C(O)C(Cl)(Cl)Cl	inactive	

From PubChem BioAssay (EPA / NIEHS)
